Data as given in ChEMBL document CHEMBL1961873, “Compounds: GSK PKIS; Assays: Nanosyn kinase panel” (2012).

Experiments:
[1] = target: T1, 3-phosphoinositide-dependent protein kinase 1 (Homo sapiens) (UniProt O15530); conditions: at 0.1 µM;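 further: values are mean inhibition of PDK1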
T1 sequence (whole entry): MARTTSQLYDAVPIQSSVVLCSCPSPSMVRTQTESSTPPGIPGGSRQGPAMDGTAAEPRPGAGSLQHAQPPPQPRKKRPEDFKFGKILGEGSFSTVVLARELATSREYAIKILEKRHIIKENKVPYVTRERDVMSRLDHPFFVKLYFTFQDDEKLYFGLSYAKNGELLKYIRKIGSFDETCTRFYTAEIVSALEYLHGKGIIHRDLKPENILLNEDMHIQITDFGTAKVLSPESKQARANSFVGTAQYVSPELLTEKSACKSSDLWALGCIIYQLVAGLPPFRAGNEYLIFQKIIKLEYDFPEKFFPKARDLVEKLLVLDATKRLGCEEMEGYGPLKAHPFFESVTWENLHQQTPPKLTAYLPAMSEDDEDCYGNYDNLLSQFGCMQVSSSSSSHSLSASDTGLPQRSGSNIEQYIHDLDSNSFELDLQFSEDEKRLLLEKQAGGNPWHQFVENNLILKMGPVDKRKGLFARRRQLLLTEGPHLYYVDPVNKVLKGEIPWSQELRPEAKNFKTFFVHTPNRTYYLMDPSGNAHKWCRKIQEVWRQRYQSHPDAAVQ

[2] = target: cAMP-dependent protein kinase catalytic subunit alpha (Homo sapiens) (UniProt P17612); conditions: at 0.1 µM
[3] = target: cAMP-dependent protein kinase catalytic subunit alpha (Homo sapiens) (UniProt P17612); conditions: at 1 µM
[4] = target: Protein kinase C alpha type (Homo sapiens) (UniProt P17252); conditions: at 0.1 µM
[5] = target: Protein kinase C alpha type (Homo sapiens) (UniProt P17252); conditions: at 1 µM
[6] = target: Protein kinase C beta type (Homo sapiens) (UniProt P05771); conditions: at 0.1 µM
[7] = target: Protein kinase C beta type (Homo sapiens) (UniProt P05771); conditions: at 1 µM
[8] = target: Protein kinase C eta type (Homo sapiens) (UniProt P24723); conditions: at 0.1 µM
[9] = target: Protein kinase C eta type (Homo sapiens) (UniProt P24723); conditions: at 1 µM
[10] = target: Protein kinase C gamma type (Homo sapiens) (UniProt P05129); conditions: at 0.1 µM
[11] = target: Protein kinase C gamma type (Homo sapiens) (UniProt P05129); conditions: at 1 µM
[12] = target: T2, Protein kinase C iota type (Homo sapiens) (UniProt P41743); conditions: at 0.1 µM
T2 sequence (whole entry): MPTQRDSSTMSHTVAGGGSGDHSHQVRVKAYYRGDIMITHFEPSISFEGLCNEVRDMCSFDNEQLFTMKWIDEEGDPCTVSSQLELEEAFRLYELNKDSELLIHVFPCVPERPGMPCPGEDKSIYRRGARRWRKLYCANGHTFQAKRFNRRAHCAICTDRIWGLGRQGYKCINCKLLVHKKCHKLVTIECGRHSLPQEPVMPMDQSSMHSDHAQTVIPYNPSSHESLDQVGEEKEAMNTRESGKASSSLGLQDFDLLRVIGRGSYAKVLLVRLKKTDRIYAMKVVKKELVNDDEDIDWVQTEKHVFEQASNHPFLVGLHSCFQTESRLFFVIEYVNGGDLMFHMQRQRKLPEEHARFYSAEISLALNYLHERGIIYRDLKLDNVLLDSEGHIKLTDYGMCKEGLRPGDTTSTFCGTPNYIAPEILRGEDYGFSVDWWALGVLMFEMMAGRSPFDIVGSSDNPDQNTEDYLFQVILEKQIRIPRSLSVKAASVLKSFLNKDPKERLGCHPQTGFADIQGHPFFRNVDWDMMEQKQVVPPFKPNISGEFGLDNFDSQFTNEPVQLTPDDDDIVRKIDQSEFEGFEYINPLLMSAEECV

[13] = target: T2, Protein kinase C iota type (Homo sapiens); conditions: at 1 µM
[14] = target: Protein kinase C theta type (Homo sapiens) (UniProt Q04759); conditions: at 0.1 µM
[15] = target: Protein kinase C theta type (Homo sapiens) (UniProt Q04759); conditions: at 1 µM
[16] = target: Protein kinase C beta type (Homo sapiens) (UniProt P05771); conditions: at 0.1 µM; remark: listed apart in the source
[17] = target: Protein kinase C beta type (Homo sapiens) (UniProt P05771); conditions: at 1 µM; remark: listed apart in the source
[18] = target: T3, Serine/threonine-protein kinase D1 (Homo sapiens) (UniProt Q15139); conditions: at 0.1 µM
T3 sequence (whole entry): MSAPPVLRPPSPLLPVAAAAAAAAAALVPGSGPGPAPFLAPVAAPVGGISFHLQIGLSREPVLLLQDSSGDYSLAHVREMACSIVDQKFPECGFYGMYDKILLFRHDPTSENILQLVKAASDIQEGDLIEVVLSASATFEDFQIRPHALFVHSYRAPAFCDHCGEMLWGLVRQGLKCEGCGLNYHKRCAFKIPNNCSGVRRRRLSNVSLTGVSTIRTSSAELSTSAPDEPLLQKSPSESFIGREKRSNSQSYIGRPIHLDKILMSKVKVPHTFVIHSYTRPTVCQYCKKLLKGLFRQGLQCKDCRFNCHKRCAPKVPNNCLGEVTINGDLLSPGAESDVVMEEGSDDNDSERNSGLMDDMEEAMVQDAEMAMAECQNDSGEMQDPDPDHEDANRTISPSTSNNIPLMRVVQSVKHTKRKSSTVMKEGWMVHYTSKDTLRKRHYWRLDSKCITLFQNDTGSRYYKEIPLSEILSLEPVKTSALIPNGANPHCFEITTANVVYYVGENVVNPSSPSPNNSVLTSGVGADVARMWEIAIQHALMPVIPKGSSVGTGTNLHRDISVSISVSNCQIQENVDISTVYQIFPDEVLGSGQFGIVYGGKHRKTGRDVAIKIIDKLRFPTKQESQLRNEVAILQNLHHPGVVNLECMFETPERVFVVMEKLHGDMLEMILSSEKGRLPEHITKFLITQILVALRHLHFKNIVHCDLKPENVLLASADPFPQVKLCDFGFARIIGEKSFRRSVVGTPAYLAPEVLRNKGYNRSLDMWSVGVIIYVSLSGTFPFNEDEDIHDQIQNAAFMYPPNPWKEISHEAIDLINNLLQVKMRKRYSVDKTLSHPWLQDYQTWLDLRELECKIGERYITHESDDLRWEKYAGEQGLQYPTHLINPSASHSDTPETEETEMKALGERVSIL

[19] = target: T3, Serine/threonine-protein kinase D1 (Homo sapiens); conditions: at 1 µM
[20] = target: T4, Serine/threonine-protein kinase D2 (Homo sapiens) (UniProt Q9BZL6); conditions: at 0.1 µM;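 further: reported percent inhibition values are means, part of the GSK PKIS kinase panel screen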
T4 sequence (whole entry): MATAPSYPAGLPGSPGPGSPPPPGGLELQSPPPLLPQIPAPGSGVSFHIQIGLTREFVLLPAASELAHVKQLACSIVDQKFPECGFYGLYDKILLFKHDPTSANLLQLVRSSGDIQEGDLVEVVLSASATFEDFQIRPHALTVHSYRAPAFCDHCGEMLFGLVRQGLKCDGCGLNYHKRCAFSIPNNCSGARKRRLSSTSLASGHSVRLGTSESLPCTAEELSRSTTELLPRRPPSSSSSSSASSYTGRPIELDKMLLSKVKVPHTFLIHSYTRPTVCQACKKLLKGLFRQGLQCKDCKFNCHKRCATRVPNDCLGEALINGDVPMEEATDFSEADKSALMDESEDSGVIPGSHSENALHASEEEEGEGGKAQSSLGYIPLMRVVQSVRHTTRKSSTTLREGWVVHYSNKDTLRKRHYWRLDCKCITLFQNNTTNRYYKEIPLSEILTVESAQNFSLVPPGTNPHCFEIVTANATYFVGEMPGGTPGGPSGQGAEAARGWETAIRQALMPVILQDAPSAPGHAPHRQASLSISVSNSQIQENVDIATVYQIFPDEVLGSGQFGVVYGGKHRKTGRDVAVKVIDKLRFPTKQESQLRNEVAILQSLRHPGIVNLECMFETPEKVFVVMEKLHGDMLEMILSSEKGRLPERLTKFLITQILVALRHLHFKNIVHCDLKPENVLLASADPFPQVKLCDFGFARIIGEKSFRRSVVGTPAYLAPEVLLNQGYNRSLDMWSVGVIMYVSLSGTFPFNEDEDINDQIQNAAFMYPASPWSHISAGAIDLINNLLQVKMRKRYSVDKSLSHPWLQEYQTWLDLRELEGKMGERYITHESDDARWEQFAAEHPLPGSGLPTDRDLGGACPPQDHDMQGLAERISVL

Chain of Protein kinase C beta type (Homo sapiens) (P05771 2-671 limits assumed): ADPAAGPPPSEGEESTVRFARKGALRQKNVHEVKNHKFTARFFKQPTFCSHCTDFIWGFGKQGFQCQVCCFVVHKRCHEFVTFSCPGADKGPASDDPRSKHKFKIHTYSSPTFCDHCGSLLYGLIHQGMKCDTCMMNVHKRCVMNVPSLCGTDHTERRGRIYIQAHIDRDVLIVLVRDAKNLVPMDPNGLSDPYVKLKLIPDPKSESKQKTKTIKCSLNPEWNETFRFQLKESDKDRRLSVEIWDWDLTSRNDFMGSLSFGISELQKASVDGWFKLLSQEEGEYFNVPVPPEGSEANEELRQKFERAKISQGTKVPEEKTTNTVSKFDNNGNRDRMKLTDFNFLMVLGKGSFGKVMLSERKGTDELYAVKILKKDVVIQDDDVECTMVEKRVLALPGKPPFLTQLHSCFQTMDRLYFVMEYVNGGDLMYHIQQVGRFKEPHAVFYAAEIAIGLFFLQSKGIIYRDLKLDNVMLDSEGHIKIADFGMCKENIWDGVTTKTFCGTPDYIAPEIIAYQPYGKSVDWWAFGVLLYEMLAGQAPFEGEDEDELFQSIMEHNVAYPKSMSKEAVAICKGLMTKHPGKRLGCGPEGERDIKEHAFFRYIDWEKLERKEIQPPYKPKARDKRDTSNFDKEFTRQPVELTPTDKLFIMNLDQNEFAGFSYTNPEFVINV
Chain of Protein kinase C eta type (Homo sapiens) (P24723 whole entry): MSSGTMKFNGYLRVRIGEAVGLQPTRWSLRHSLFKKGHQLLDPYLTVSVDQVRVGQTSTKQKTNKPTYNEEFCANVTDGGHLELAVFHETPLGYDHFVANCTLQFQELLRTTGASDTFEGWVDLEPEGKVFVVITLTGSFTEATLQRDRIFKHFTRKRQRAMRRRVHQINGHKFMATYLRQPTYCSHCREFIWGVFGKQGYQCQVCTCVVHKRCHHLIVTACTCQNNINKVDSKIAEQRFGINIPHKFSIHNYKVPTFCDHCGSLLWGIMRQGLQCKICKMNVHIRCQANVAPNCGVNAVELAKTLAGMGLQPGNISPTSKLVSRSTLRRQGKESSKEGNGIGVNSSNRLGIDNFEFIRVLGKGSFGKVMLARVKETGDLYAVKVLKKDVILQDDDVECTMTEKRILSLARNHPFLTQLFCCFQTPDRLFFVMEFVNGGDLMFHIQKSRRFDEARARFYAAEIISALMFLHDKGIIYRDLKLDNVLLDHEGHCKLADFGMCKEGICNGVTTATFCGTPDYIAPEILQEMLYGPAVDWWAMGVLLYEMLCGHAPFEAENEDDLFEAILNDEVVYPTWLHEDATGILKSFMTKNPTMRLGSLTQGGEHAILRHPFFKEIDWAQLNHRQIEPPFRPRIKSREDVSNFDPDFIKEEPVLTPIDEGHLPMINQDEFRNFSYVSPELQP
Chain of Protein kinase C theta type (Homo sapiens) (Q04759 whole entry, looked up): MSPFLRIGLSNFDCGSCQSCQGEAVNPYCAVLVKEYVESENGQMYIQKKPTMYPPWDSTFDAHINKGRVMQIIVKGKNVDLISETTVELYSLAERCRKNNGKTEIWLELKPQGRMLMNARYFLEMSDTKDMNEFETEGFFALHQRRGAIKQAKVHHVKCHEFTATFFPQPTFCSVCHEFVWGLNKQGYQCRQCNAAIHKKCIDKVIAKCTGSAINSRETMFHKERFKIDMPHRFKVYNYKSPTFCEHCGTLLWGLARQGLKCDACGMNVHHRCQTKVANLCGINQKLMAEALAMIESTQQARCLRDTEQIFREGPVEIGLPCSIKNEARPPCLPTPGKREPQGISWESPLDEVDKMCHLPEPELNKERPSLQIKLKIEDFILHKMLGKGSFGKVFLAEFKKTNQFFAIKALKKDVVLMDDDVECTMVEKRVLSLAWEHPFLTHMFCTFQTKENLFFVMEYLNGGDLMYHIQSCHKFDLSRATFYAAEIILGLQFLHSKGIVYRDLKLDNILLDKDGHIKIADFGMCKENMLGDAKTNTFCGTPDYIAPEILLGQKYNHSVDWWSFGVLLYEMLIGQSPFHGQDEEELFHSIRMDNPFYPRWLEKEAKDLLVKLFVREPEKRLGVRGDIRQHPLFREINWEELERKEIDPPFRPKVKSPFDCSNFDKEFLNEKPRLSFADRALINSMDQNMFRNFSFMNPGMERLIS

Structure (SMILES): O=C1NC(=O)C(c2cccc(Cl)c2)=C1Nc1ccc(O)c(Cl)c1
- inhibition [1]: 0.43%
- inhibition [2]: 1.25%
- inhibition [3]: 1.73%
- inhibition [4]: 3.2%
- inhibition [5]: 6.33%
- inhibition [6]: 0.44%
- inhibition [7]: 4.94%
- inhibition [8]: 1.88%
- inhibition [9]: 2.97%
- inhibition [10]: -4.59%
- inhibition [11]: 0.01%
- inhibition [12]: -1.41%
- inhibition [13]: 0.5%
- inhibition [14]: 0%
- inhibition [15]: 4.79%
- inhibition [16]: 0.56%
- inhibition [17]: 8.45%
- inhibition [18]: 0.15%
- inhibition [19]: 1.38%
- inhibition [20]: 0.62%

Structure (SMILES): CCn1c(-c2nonc2N)nc2cncc(C(=O)N3CCNCC3)c21
- inhibition [1]: 2.8%
- inhibition [2]: 4.17%
- inhibition [3]: 8.74%
- inhibition [4]: 0.92%
- inhibition [5]: 1.73%
- inhibition [6]: 2.12%
- inhibition [7]: 4.3%
- inhibition [8]: 6.14%
- inhibition [9]: 4.16%
- inhibition [10]: 1.3%
- inhibition [11]: 0.03%
- inhibition [12]: 1.74%
- inhibition [13]: 0.89%
- inhibition [14]: 3.06%
- inhibition [15]: 3.7%
- inhibition [16]: 1.85%
- inhibition [17]: 3.67%
- inhibition [18]: 5.23%
- inhibition [19]: 6.72%
- inhibition [20]: 5.57%

Structure (SMILES): CS(=O)(=O)CCNCc1nc(-c2ccc3ncnc(Nc4ccc(F)c(Cl)c4)c3c2)cs1
- inhibition [1]: 1.98%
- inhibition [2]: 1.17%
- inhibition [3]: 1.29%
- inhibition [4]: 0.29%
- inhibition [5]: 0.92%
- inhibition [6]: 1.56%
- inhibition [7]: 2.07%
- inhibition [8]: 1.59%
- inhibition [9]: 3.26%
- inhibition [10]: 2.71%
- inhibition [11]: 0.73%
- inhibition [12]: -0.92%
- inhibition [13]: -0.18%
- inhibition [14]: 0.64%
- inhibition [15]: 2.27%
- inhibition [16]: -0.23%
- inhibition [17]: 2.18%
- inhibition [18]: 1.88%
- inhibition [19]: 2.6%
- inhibition [20]: 0.4%

Structure (SMILES): O=C1Nc2ccc(C(=O)c3ccco3)cc2C1=Cc1cc(Cl)c(O)c(Cl)c1
- inhibition [1]: 3.22%
- inhibition [2]: 1.97%
- inhibition [3]: 4.78%
- inhibition [4]: 1.38%
- inhibition [5]: 3.32%
- inhibition [6]: -0.57%
- inhibition [7]: 1.37%
- inhibition [8]: 4.29%
- inhibition [9]: 7.64%
- inhibition [10]: 1.31%
- inhibition [11]: 6.26%
- inhibition [12]: 4.4%
- inhibition [13]: -0.01%
- inhibition [14]: 2.45%
- inhibition [15]: 7.59%
- inhibition [16]: 1.83%
- inhibition [17]: 3.01%
- inhibition [18]: 2.76%
- inhibition [19]: 6.32%
- inhibition [20]: 2.72%

Structure (SMILES): CN(C)c1cc2c(Nc3ccc4nc(Cc5ccccc5)[nH]c4c3)ncnc2cn1
- inhibition [1]: 4.68%
- inhibition [2]: 3.66%
- inhibition [3]: 2.62%
- inhibition [4]: 1.27%
- inhibition [5]: 2.33%
- inhibition [6]: -1.06%
- inhibition [7]: 2.6%
- inhibition [8]: 3.25%
- inhibition [9]: 3.62%
- inhibition [10]: 3.66%
- inhibition [11]: 4.36%
- inhibition [12]: 2.13%
- inhibition [13]: 2.77%
- inhibition [14]: 2.25%
- inhibition [15]: 4.22%
- inhibition [16]: 1.18%
- inhibition [17]: 3.96%
- inhibition [18]: 4.29%
- inhibition [19]: 6.67%
- inhibition [20]: 5.21%

Structure (SMILES): COC(=O)Nc1nc2cc(Oc3ccc(NC(=O)Nc4cccc(C(=O)O)c4)cc3)ccc2[nH]1
- inhibition [1]: 2.53%
- inhibition [2]: -3.91%
- inhibition [3]: 0.18%
- inhibition [4]: -3.01%
- inhibition [5]: -3.65%
- inhibition [6]: 0.02%
- inhibition [7]: 1.6%
- inhibition [8]: -0.35%
- inhibition [9]: 3.15%
- inhibition [10]: 2.38%
- inhibition [11]: -0.24%
- inhibition [12]: 0.47%
- inhibition [13]: -1.28%
- inhibition [14]: 0.18%
- inhibition [15]: 2.02%
- inhibition [16]: -0.5%
- inhibition [17]: 0.44%
- inhibition [18]: -1.35%
- inhibition [19]: -1.96%
- inhibition [20]: -3.05%
